# Experimental data published in PubChem BioAssay.
# Assay: probe aInhba binding on compound microarray – biochemical, small-molecule microarray, 635/667 nm fluorescence, primary screen (AID 1148);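 also: score merges 667nm spot fluorescence with signal-to-noise for antibody binding to printed compounds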
# Conditions: higher = more signal
row,Compound,composite z-score
1,C=CCOC(=O)[C@@H]1[C@H]2C(=O)O[C@H](c3ccccc3)[C@H](c3ccccc3)N2[C@H](c2ccc(OCCOC(=O)[C@H]3C[C@H]4C(=O)N5CCC[C@H]5C(=O)N4[C@H]3c3ccc(O)cc3)cc2)[C@@]12C(=O)Nc1ccccc12,1.03
2,C[C@@H]1CC[C@H]2C(=O)N3[C@@H](CC[C@@H](C)[C@@H]3c3cccc(N4CCOCC4)c3)C(=O)N2[C@H]1c1cccc(N2CCOCC2)c1,-0.278
3,COc1ccc(-c2ccccc2[C@@H]2N[C@H](C(=O)O)CC[C@H]2C)cc1,-0.109
4,CN1CCC(CCCO)=CC1C1CC1 (stereo unspecified),-0.202
5,C=CCC(OC(C)=O)[C@@H]1[C@@H](N(Cc2cc3ccccc3o2)C(=O)c2ccc(C)cc2)c2cc(OCCCO)ccc2N1C(=O)c1ccc2ccccc2n1 (stereo partly specified),-0.0266
6,C[C@H]1COC(=O)[C@H](Cc2ccccc2)NC(=O)[C@@H](C)COC(=O)[C@H](Cc2ccccc2)NC1=O,-0.0523
7,CCN1C(C)=C(C(=O)OC)[C@@H](c2ccccc2)N2C(=O)[C@@]3(C(=O)OC)O[C@@]12[C@@H]1C(=O)N(c2ccccc2)C(=O)[C@@H]13,-0.211
8,CCCC/C=C/[C@H]([C@@H](O)Cc1ccccc1)N(CC#Cc1ccccc1)Cc1ccccc1Br,-0.302
9,Cc1ccc(S[C@]2(C(=O)NCCCN(C)C)CC(=O)N(C3CCCCC3)[C@@H]2c2ccc(CO)cc2I)cc1,-0.128
10,CO[C@@H]1COC(=O)[C@H](C)NC(=O)CC=C[C@@H](C)[C@H](NS(=O)(=O)c2ccc(C)cc2)COC(=O)CC=C[C@@H]1C,-0.145
11,C=CCNC(=O)[C@H]1[C@@H]2C(=O)O[C@@H](c3ccccc3)[C@@H](c3ccccc3)N2[C@@H](c2ccccc2OCCO)[C@]12C(=O)N(C(=O)OCCOC)c1ccc(C#CCC(C(=O)OC)C(=O)OC)cc12,0.225
12,CC(=O)NCCCC[C@@H]1NC(=O)[C@@H]2C[C@H](C(=O)NCCCCCCN(C)C)[C@H](c3ccc(O)cc3)N2C1=O,0.982
13,O=C(NCC(O)CO)[C@]1(Cc2ccccc2)N=C(c2ccc(OCCCO)cc2)O[C@@H]1c1ccccc1 (stereo partly specified),0.633
14,C[C@H]1NC(=O)[C@@H](C)NC(=O)[C@@]23C(=O)N[C@@H](Cc4ccccc4)C2[C@H](C)[C@@]2(C)O[C@H]2C3/C=C/C/C=C\CNC1=O (stereo partly specified),-0.128
15,CC(C)N1CC=CC23O[C@@H]4/C=C\CCCOC(=O)C4[C@H]2C(=O)N(CCO)[C@@H]3C1=O (stereo partly specified),-0.0695
16,C=CC[C@]1(C(=O)O)N=C(c2ccc(OCCCO)cc2)O[C@H]1c1ccccc1,-0.0471
17,CC(C)CNC(=O)[C@@]1(C)c2ccccc2C(=O)N(Cc2ccc(OC(F)(F)F)cc2)[C@H]1c1ccc(CO)cc1,-0.128
18,CO[C@H]1COC(=O)[C@H](Cc2ccccc2)NC(=O)CC=C[C@@H](C)[C@H](OC)COC(=O)CC=C[C@@H]1C,-0.0954

row,Compound,composite z-score
1,C=C(COC)/C(=C/C[C@@H](OC(=O)c1ccncc1)c1ccc(OCCO)cc1)c1cc(C(=O)OC)ccc1OC,0.0212
2,CSCC[C@@H]1NC(=O)CC=C[C@@H](C)COC(=O)[C@H](CCSC)NC(=O)CC=C[C@@H](C)COC1=O,-0.146
3,O=C1OCC=C[C@H]2OC34C=CCN(Cc5ccccc5)C(=O)[C@H]3N(CCCCCO)C(=O)[C@@H]4[C@@H]12 (stereo partly specified),0.0282
4,Cc1ccc(S[C@]2(C(=O)NCCN3CCOCC3)CC(=O)N(C3Cc4ccccc4C3)[C@@H]2c2ccc(CO)cc2I)cc1,0.0756
5,COC(=O)C[C@H]1O[C@]2(C(=O)N(C)c3ccccc32)[C@@H](C)[C@@H]1[Si](C)(C)c1ccc(OC)cc1,0.138
6,CC/C=C/C(=O)N(C[C@@H]1CCCO1)[C@@H]1CC(C(=O)NCCO)=C[C@H](Oc2c(I)cc(CO)cc2OC)[C@H]1O,-0.128
7,C=C[C@H](OC)[C@@H](OC(=O)Nc1ccc(SC)cc1)c1ccc(OC)c(O)c1,-0.128
8,CN1C2C=C(c3ccc(CO)cc3)C(C3C(=O)N(C(N)=O)C(=O)C32)C1c1cccs1 (stereo unspecified),-0.0791
9,C=CCN(C(=O)C1N(c2ccc(CCO)cc2)C(=O)C2C(C(=O)O)C3C=CC21O3)C(C)(C)C (stereo unspecified),-0.227
10,C=CCC1=C[C@H]2[C@H]([C@@H]3C=C[C@]2(CC=C)C(=O)[C@]32CO2)[C@@]2(CO2)C1=O,-0.0021
11,Cc1ccc(S[C@]2(C(=O)O)CC(=O)N(Cc3ccccc3)[C@@H]2c2ccc(CO)cc2)cc1,-0.154
12,CCCNC(=O)[C@@H]1c2ccccc2C(=O)N(Cc2cc(F)cc(C(F)(F)F)c2)[C@H]1c1ccc(CO)cc1,0.157
13,O=C1c2ccccc2[C@](Cc2ccccc2I)(C(=O)O)[C@H](c2ccc(CO)cc2)N1C1CCCCC1,0.0676
14,[N-]=[N+]=NCc1ccccc1C[C@]1(C(N)=O)N=C(c2ccc(OCCCO)cc2)O[C@H]1c1ccccc1CN=[N+]=[N-],0.17
15,CO[C@H]1COC(=O)[C@H](C)NC(=O)CC=C[C@@H](C)[C@H](NS(=O)(=O)c2ccc(C)cc2)COC(=O)[C@@H](OCc2ccccc2)C=C[C@@H]1C,-0.261
16,COC(=O)c1c(CC[C@@H](CO)NC(=O)N[C@H](Cn2cc(-c3cncn3C)nn2)C(C)C)oc(C(C)=O)c1C(=O)OC,-0.282
17,C=C(COC)/C(=C/C[C@@H](OC(C)=O)c1cccc(OCCO)c1)c1cc(C(=O)OC)ccc1OC,-0.0221
18,CC(C)[Si]1(C(C)C)O[C@@H](c2ccccc2)c2cc(C3CC3)nc(-c3ccc(Oc4ccccc4)cc3)c21,-0.0082
